Experimental data as given in ChEMBL document CHEMBL1961873, “Compounds: GSK PKIS; Assays: Nanosyn kinase panel” (2012).

Assays:
[1] = target: T1, Inhibitor of nuclear factor kappa-B kinase subunit epsilon (Homo sapiens) (UniProt Q14164); conditions: at 1 µM;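 also: reported values are averaged percent inhibition figures against human IKKε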
T1 sequence (whole entry): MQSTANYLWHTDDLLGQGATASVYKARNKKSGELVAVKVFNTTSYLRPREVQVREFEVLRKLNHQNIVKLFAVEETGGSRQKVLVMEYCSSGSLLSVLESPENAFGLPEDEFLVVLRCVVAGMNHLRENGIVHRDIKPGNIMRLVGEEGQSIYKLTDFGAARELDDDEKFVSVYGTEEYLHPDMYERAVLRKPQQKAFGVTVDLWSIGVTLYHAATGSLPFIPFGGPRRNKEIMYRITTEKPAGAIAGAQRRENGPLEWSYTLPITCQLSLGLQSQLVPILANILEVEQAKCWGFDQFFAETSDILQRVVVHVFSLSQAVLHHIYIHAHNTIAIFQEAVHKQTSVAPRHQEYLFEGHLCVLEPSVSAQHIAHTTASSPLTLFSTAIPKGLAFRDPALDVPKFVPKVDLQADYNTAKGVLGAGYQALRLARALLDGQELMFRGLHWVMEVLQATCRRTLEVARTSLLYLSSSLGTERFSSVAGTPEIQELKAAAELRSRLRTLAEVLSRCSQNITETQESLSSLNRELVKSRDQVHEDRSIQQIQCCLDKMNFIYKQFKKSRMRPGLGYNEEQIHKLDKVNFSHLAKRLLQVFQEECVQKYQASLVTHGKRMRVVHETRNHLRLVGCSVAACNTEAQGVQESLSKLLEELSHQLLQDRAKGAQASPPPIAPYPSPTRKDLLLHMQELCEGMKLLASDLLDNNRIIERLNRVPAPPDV

[2] = target: T2, Serine/threonine-protein kinase Nek1 (Homo sapiens) (UniProt Q96PY6); conditions: at 0.1 µM
T2 sequence (whole entry): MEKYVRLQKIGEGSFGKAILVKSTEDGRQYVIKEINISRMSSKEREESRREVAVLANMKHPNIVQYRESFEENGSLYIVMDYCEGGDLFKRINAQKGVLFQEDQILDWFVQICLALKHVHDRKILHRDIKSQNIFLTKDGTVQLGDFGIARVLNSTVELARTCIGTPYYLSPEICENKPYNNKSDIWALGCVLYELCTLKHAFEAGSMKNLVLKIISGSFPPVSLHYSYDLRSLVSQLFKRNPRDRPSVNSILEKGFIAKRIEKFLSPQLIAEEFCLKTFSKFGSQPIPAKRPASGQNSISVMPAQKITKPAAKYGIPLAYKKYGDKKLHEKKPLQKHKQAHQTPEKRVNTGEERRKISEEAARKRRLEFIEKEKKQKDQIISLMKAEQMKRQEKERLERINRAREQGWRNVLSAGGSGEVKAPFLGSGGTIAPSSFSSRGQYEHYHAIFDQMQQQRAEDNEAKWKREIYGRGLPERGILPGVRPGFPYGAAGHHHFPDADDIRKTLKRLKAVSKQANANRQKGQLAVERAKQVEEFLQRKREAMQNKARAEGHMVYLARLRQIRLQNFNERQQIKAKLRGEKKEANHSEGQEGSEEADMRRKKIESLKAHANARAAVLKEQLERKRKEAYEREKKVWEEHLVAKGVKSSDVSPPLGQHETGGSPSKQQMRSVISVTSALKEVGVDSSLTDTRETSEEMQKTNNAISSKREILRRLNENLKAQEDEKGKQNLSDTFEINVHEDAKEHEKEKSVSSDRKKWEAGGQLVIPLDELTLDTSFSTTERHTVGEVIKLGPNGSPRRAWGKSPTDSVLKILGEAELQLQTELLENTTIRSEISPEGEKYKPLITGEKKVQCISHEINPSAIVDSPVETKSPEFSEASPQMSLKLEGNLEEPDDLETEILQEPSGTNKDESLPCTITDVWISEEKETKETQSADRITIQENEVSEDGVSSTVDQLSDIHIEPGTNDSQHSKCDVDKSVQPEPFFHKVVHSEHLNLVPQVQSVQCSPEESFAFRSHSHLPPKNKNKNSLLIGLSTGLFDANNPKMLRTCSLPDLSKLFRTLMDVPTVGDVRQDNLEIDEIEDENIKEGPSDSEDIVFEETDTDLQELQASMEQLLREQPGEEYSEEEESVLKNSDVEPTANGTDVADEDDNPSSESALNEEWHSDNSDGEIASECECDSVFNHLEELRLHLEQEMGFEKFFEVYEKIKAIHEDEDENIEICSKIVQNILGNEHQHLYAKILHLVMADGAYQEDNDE

[3] = target: T2, Serine/threonine-protein kinase Nek1 (Homo sapiens); conditions: at 1 µM
[4] = target: T3, Serine/threonine-protein kinase Nek2 (Homo sapiens) (UniProt P51955); conditions: at 0.1 µM
T3 sequence (whole entry): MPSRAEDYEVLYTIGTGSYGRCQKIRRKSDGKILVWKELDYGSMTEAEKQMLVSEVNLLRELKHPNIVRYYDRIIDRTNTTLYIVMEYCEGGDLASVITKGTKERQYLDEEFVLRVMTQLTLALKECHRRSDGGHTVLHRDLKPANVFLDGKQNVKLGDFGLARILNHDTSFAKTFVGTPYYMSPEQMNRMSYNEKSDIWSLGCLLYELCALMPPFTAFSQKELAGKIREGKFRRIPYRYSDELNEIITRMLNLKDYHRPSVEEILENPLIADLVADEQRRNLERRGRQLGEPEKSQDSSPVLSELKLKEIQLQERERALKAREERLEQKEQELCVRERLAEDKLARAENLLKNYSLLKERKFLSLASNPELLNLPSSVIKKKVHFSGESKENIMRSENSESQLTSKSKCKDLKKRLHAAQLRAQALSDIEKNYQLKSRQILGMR

[5] = target: T3, Serine/threonine-protein kinase Nek2 (Homo sapiens); conditions: at 1 µM
[6] = target: Serine/threonine-protein kinase Nek6 (Homo sapiens) (UniProt Q9HC98); conditions: at 0.1 µM
Serine/threonine-protein kinase Nek6 (Homo sapiens), sequence (Q9HC98 whole entry): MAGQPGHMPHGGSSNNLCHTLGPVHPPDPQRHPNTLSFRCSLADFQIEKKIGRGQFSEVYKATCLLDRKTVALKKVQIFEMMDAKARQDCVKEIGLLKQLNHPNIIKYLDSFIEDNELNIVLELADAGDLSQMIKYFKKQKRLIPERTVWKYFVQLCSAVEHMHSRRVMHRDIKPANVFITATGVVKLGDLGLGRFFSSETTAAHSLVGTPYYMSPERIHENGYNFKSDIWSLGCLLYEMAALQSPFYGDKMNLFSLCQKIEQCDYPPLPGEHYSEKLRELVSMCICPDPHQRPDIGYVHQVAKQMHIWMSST

[7] = target: Serine/threonine-protein kinase Nek6 (Homo sapiens) (UniProt Q9HC98); conditions: at 1 µM
[8] = target: Serine/threonine-protein kinase Nek7 (Homo sapiens) (UniProt Q8TDX7); conditions: at 0.1 µM
Serine/threonine-protein kinase Nek7 (Homo sapiens), sequence (Q8TDX7 whole entry, looked up): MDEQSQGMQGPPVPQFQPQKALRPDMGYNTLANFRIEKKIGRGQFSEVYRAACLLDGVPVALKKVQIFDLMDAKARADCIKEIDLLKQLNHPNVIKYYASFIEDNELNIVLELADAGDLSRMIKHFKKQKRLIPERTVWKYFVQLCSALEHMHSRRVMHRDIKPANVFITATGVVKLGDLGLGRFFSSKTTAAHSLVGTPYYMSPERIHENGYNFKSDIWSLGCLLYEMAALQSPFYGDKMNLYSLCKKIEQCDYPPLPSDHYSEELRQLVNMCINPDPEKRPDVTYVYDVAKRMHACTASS

[9] = target: Serine/threonine-protein kinase Nek7 (Homo sapiens) (UniProt Q8TDX7); conditions: at 1 µM
[10] = target: T4, Serine/threonine-protein kinase Nek9 (Homo sapiens) (UniProt Q8TD19); conditions: at 0.1 µM
T4 sequence (whole entry): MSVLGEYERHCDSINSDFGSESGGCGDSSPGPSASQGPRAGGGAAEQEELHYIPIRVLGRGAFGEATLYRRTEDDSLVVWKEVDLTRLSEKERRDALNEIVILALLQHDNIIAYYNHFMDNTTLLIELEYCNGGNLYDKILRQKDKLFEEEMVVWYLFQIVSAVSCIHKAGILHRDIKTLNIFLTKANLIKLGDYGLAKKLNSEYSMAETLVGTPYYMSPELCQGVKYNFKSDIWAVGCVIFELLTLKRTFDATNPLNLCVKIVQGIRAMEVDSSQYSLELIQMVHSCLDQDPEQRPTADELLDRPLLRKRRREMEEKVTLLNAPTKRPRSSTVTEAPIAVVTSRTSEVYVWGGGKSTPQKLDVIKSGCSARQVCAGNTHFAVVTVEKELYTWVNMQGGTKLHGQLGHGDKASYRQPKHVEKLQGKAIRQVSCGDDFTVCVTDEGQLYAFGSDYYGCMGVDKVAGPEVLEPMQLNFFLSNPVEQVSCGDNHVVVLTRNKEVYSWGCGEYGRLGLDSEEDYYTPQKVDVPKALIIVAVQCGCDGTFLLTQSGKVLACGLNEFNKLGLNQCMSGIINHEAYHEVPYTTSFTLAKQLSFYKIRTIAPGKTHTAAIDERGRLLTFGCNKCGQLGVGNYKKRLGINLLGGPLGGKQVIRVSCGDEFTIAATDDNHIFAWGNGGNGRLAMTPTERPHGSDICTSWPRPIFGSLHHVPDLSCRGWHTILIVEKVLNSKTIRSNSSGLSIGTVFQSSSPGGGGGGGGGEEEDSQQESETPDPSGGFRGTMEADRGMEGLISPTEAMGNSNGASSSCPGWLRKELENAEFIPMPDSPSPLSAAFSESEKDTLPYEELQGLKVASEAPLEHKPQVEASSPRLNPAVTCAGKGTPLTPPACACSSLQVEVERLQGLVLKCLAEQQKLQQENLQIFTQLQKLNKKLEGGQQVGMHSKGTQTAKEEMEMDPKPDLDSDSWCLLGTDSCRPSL

[11] = target: T4, Serine/threonine-protein kinase Nek9 (Homo sapiens); conditions: at 1 µM
[12] = target: Serine/threonine-protein kinase PLK1 (Homo sapiens) (UniProt P53350); conditions: at 0.1 µM
Serine/threonine-protein kinase PLK1 (Homo sapiens), sequence (P53350 whole entry): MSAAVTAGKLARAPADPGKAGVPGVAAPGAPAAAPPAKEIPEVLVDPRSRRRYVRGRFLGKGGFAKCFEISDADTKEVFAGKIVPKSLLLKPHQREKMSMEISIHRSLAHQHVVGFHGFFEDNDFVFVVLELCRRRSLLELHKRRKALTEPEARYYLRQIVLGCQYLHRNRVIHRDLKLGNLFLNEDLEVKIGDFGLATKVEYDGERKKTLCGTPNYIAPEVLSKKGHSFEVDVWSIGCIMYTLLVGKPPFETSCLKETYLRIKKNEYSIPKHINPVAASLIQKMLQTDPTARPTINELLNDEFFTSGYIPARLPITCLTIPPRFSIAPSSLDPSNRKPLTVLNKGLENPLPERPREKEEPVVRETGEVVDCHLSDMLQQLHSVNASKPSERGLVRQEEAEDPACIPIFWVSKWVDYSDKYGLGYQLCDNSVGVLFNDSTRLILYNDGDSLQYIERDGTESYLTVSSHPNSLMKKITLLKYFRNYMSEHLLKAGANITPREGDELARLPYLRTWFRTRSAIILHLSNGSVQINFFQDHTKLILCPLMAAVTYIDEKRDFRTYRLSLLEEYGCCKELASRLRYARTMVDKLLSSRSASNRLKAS

[13] = target: Serine/threonine-protein kinase PLK1 (Homo sapiens) (UniProt P53350); conditions: at 1 µM
[14] = target: T5, Dual specificity protein kinase TTK (Homo sapiens) (UniProt P33981); conditions: at 0.1 µM
T5 sequence (whole entry): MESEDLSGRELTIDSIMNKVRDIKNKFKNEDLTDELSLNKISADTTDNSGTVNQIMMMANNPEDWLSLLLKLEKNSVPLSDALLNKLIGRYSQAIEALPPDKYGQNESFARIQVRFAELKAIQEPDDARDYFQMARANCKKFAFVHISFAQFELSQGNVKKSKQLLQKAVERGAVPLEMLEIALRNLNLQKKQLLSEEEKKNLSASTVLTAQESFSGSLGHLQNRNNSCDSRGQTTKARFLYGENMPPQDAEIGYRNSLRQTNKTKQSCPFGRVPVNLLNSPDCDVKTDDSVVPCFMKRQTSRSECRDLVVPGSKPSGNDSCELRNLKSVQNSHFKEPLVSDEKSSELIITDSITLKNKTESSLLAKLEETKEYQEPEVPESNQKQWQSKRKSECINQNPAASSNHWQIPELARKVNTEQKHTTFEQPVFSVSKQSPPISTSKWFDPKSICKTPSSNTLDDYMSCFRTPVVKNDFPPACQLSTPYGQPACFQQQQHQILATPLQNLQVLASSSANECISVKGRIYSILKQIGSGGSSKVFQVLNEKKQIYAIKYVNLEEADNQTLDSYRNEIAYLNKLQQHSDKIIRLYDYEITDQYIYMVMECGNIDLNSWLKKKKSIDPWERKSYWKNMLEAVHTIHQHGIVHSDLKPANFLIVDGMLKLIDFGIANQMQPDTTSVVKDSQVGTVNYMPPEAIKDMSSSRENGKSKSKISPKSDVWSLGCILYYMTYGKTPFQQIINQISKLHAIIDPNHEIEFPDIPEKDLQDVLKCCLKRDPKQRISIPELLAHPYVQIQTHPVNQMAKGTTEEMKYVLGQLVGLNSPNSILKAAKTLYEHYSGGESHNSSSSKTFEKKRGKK

[15] = tested on: T6, Receptor-type tyrosine-protein kinase FLT3 (Homo sapiens), P36888 [D835Y]; conditions: at 1 µM
T6 sequence (whole entry): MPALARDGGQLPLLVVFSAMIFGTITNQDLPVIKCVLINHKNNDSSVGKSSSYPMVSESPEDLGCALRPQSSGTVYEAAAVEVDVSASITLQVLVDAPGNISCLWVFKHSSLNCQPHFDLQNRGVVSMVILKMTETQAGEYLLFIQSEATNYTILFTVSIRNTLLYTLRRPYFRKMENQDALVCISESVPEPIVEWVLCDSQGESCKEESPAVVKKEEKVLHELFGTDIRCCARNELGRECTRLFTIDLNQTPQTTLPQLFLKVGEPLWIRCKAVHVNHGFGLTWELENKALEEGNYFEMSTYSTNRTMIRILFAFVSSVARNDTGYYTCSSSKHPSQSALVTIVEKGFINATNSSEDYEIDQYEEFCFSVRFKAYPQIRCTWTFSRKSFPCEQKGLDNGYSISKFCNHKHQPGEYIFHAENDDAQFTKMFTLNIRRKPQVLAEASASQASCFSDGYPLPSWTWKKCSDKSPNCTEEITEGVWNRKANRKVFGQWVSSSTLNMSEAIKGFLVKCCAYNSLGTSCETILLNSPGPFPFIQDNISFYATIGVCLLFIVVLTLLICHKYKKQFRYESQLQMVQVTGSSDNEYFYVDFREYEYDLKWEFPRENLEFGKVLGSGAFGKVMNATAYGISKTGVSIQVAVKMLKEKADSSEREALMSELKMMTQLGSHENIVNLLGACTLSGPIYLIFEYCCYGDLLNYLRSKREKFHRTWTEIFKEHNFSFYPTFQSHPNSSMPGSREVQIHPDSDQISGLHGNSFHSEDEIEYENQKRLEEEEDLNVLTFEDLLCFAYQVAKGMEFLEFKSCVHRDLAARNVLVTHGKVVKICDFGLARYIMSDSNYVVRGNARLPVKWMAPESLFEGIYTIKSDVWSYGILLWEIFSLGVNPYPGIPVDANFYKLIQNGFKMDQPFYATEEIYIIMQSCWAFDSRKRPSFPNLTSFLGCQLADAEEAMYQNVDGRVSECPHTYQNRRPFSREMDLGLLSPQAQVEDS

[16] = target: Vascular endothelial growth factor receptor 3 (Homo sapiens) (UniProt P35916); conditions: at 0.1 µM
Vascular endothelial growth factor receptor 3 (Homo sapiens), sequence (P35916 whole entry): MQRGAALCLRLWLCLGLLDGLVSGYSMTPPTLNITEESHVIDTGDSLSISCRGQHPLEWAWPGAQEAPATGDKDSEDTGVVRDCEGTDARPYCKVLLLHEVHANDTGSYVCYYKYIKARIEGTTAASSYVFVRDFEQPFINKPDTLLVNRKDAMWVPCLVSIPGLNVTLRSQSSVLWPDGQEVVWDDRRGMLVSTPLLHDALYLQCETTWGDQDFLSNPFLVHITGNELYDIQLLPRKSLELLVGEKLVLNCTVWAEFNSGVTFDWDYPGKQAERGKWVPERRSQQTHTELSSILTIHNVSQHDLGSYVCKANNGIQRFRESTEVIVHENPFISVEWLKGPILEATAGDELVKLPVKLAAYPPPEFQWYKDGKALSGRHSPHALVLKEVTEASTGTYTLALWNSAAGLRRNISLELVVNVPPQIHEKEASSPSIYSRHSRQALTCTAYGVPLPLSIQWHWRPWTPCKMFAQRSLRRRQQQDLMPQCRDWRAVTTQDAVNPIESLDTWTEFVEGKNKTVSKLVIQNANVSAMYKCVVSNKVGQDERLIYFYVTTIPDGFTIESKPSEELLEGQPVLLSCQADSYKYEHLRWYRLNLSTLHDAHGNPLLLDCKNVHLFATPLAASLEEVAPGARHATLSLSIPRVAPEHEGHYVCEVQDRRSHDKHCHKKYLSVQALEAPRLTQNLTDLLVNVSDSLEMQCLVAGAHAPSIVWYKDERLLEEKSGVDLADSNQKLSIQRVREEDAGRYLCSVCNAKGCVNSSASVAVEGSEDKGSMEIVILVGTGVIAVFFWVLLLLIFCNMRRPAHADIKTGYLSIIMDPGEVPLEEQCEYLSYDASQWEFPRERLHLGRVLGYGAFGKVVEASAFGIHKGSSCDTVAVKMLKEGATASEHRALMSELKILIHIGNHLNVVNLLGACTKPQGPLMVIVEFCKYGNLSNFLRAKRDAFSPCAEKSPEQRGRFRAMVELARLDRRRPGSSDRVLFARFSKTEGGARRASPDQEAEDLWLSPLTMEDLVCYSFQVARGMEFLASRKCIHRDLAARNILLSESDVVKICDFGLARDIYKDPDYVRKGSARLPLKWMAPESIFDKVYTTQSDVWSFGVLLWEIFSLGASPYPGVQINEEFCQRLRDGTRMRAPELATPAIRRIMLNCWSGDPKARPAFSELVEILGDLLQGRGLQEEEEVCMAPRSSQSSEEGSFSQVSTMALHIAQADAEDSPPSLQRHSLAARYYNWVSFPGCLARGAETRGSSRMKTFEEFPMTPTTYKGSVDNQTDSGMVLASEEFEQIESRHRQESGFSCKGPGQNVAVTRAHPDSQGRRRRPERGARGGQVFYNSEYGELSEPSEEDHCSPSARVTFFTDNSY

[17] = target: Vascular endothelial growth factor receptor 3 (Homo sapiens) (UniProt P35916); conditions: at 1 µM
[18] = target: Macrophage colony-stimulating factor 1 receptor (Homo sapiens) (UniProt P07333); conditions: at 0.1 µM
Macrophage colony-stimulating factor 1 receptor (Homo sapiens), sequence (P07333 whole entry): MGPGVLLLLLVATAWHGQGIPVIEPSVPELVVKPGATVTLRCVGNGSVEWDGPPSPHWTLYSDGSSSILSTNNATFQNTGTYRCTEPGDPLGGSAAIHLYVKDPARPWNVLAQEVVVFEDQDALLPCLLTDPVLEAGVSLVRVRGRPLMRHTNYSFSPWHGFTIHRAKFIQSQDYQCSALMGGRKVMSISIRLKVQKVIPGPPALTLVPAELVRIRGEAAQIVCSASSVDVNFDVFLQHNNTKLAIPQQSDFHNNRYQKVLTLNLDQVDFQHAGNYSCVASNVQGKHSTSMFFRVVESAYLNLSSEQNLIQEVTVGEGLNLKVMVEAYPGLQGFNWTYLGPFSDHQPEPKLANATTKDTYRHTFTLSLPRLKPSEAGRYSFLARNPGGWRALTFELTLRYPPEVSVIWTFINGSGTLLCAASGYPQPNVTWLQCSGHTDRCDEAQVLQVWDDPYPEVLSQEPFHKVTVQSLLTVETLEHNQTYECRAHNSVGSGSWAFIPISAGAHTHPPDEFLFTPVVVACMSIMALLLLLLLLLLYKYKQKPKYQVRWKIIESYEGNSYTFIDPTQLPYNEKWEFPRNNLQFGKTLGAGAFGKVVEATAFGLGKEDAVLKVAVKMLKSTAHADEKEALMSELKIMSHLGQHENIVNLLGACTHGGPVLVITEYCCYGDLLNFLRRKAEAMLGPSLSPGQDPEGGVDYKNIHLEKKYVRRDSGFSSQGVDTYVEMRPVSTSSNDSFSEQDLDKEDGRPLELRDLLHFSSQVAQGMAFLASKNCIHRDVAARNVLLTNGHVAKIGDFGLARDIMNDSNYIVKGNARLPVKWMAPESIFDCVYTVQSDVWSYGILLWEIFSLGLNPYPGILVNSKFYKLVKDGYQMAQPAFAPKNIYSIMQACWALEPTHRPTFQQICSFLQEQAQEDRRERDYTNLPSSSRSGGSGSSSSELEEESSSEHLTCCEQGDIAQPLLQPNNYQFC

[19] = target: Macrophage colony-stimulating factor 1 receptor (Homo sapiens) (UniProt P07333); conditions: at 1 µM
[20] = target: Tyrosine-protein kinase Fyn (Homo sapiens) (UniProt P06241); conditions: at 0.1 µM
Tyrosine-protein kinase Fyn (Homo sapiens), sequence (P06241 2-537 limits assumed): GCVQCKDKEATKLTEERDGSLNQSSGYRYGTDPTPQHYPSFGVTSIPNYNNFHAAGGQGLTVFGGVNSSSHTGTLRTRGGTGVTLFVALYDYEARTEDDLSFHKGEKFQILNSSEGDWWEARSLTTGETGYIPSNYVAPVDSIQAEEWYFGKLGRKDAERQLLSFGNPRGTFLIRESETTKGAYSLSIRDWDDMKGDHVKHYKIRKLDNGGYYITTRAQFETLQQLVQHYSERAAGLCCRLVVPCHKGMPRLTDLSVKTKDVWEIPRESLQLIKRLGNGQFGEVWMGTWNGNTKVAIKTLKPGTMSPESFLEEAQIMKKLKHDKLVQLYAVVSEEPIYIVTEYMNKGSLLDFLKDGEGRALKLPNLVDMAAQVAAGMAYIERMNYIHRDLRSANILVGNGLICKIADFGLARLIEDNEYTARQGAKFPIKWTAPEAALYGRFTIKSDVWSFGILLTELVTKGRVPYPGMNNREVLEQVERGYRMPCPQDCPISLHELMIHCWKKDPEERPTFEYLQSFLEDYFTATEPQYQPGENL

Row | Compound | inhibition [1] | inhibition [2] | inhibition [3] | inhibition [4] | inhibition [5] | inhibition [6] | inhibition [7] | inhibition [8] | inhibition [9] | inhibition [10] | inhibition [11] | inhibition [12] | inhibition [13] | inhibition [14] | inhibition [15] | inhibition [16] | inhibition [17] | inhibition [18] | inhibition [19] | inhibition [20]
1 | COC(=O)c1cncc(/C=C/c2c(C)cc(O)cc2C)c1 | 8.63% | 1.51% | 3.23% | 4.54% | 3.91% | 0.94% | 4.21% | 2.47% | 1.56% | 2.09% | 3.89% | 1.89% | 1.85% | 6.05% | 1.33% | 4.3% | 2.63% | 6.96% | 37.7% | 3.73%
2 | Nc1ccc(C#Cc2cncnc2Nc2ccc(OCc3cccc(F)c3)c(Cl)c2)cc1 | 4.07% | 3.38% | 2.7% | 3.5% | 3.39% | 2.73% | 0.63% | 1.31% | 1.32% | 3.62% | 6.07% | 0.94% | -0.53% | 4.2% | -6.67% | 1.01% | 1.86% | 0.06% | 3.9% | 1.67%
3 | O=C1Nc2ccc(-c3cccnc3)cc2C1=Cc1cc(Br)c(O)c(Br)c1 | 92.1% | 2.32% | 0.46% | 4.11% | 2.79% | 4.82% | 0.55% | 5.27% | 4.87% | 6.61% | 0.27% | 3.43% | 7.7% | 6.45% | 13.7% | 2.46% | 4.42% | 4.24% | 7.78% | 2.17%
